Source: PubChem
TGFb SMAD3 inh – inhibitors of TGF-b signaling | hit rate 1.2% among 410,000 | AID 588855 | Potency, µM (highest dose often 46.1 µM), for the others: at the top dose activity, negative = inhibition, actives largely listed as inhibitors | HepG2 CAGA-GFP TGF-b/SMAD3 reporter, GFP fluorescence, 18 h; TGF-beta stimulated, 500 pg/mL final; also: % is scaled to controls: 0 for no effect and ±100 for the full control effect; nearly all actives have a fitted effect of over 65% in size
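Cell-based qHTS in HEPG2 carrying a CAGA-GFP Smad reporter; compounds added before 500 pg/mL final TGF-beta, 18 h incubation at 37 degrees C, GFP fluorescence quantified per cell by imaging cytometry.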
HepG2 tox-1 – HepG2 cytotoxicity, counter-screen for TGF-b inhibitors. Potency, µM (doses to about 46.1 µM), inactives show at the top dose activity change, negative = cytotoxicity, hits mostly cytotoxic. HepG2 CAGA-GFP viability, ATP luminescence, 18 h. hit rate 0.76% among 410,000
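HepG2 CAGA-GFP cells (1000/well, DMEM with 1% FBS) received compound, then TGF-beta at 500 pg/mL final, and were incubated 18 hours at 37 degrees C. Viability was read by CellTiter-Glo luminescence. Media-only wells were set as complete cell-killing and DMSO as no toxicity.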
ATXN viability – viability counter-screen for ATXN expression inhibitors; Potency, µM (doses to about 56.7 µM), most hits filed as cytotoxic; hit rate 0.49% among 400,000; AID 651635; S2 cells (HEK-293 line with an ATXN2-luciferase reporter) viability, CellTiter-Fluor protease fluorescence, 24 h; also: nearly all actives have a fitted effect of over 40% in size
GLP1R ag – agonists of human GLP-1 receptor | P43220 | HEK293 GLP-1R CRE-luciferase, luminescence, 4-6 h; cells express a hypersensitive GLP-1R form | Potency, µM (series often up to 45.6 µM), without a hit: top-dose activation, hits mostly activators | hit rate 0.007% among 380,000; also: % of control where 0% means no effect
Target sequence (P43220 whole entry, looked up): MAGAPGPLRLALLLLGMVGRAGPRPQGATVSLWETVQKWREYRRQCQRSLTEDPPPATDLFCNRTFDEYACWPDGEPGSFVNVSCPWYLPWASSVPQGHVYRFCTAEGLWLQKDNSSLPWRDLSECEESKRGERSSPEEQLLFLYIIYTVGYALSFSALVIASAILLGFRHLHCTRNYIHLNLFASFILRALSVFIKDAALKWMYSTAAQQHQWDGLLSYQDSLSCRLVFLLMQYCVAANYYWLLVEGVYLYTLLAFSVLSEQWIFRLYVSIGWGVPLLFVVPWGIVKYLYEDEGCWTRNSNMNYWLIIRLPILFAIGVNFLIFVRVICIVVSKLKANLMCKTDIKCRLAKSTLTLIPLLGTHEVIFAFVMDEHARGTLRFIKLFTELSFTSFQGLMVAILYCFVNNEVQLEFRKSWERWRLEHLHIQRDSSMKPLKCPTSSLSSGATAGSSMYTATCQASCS
GLP1R inv ag – inverse agonists of human GLP-1 receptor; Potency, µM (titrated, usually from 38.3 µM), inactives show top-dose activity change, negative = inhibition, actives largely listed as inhibitors; hit rate 1.6% among 410,000; P43220; HEK293 GLP-1R CRE-luciferase, luminescence, 24 h; GLP-1R form is constitutively active; also: % is scaled to controls: 0 for no effect and ±100 for the full control effect; nearly all actives have a fitted effect of over 55% in size
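Readout was luciferase luminescence, measured 12 min after detection reagent at room temperature. Beforehand, GLP-1R reporter HEK293 cells had sat 12 h, then received compounds for 24 hr at 37 deg C.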
ATXN2 expr inh – ATXN2 expression inhibition; HEK-293 ATXN2-luciferase reporter, luminescence, 24 h; Potency, µM (doses to about 57 µM), for the others: at the top dose activity change, negative = inhibition, most hits filed as inhibitors; hit rate 0.72% among 360,000; also: % is scaled to controls: 0 for no effect and ±100 for the full control effect; nearly all actives have a fitted effect of over 55% in size
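ATXN2-luciferase reporter cells (luciferase flanked by upstream and downstream ATXN2 gene portions) were treated 24 h at 37 °C with compounds at up to 57 uM. SteadyGlo luminescence gave expression; GF-AFC fluorescence gave viability.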
TGFb CAGA inh – TGF-b pathway inhibition, cherry-pick retest | hit rate 63% among 1,600 | HepG2 CAGA-GFP TGF-b reporter, GFP fluorescence, 18 h; cells stimulated with TGF-beta, 500 pg/mL | Potency, µM (doses to about 46.1 µM), for inactives: at the highest dose activity, negative = inhibition, usual class: inhibitors | shares compounds with TGFb SMAD3 inh; also: % is scaled to controls: 0 for no effect and ±100 for the full control effect; nearly all actives have a fitted effect of over 65% in size
HepG2 tox-2 – HepG2 cytotoxicity, TGF-b inhibitor counterscreen. hit rate 27% among 1,600. Potency, µM (series often up to 46.1 µM), for the others: at the top dose activity, negative = cytotoxicity, usual class: inhibitors. HepG2 CAGA-GFP viability, ATP luminescence, 18 h; cells stimulated with TGF-beta, 500 pg/mL. shares compounds with TGFb SMAD3 inh; also: % is scaled to controls: 0 for no effect and ±100 for the full control effect; nearly all actives have a fitted effect of over 70% in size
CCL64 TGFb inh – blocks TGF-b signaling in CCL64 reporter cells. hit rate 41% among 1,600. shares compounds with TGFb SMAD3 inh. Potency, µM (series often up to 46.1 µM), for inactives: top-dose activity, negative = inhibition, usual class: inhibitors. CCL64 CAGA-GFP reporter, TGF-b stimulated, GFP fluorescence, 18 h; also: nearly all actives have a fitted effect of over 65% in size
COP TGFb inh – validation of TGF-b inhibitors in HepG2 COP promoter reporter; shares compounds with TGFb SMAD3 inh; HepG2 COP-GFP TGF-b reporter, GFP fluorescence, 18 h; cells stimulated by added recombinant TGF-beta; Potency, µM (series often up to 46.1 µM), without a hit: top-dose activity, negative = inhibition, usual class: inhibitors; hit rate 3% among 1,600; also: nearly all actives have a fitted effect of over 70% in size
* hit, by the source's call; i = inactive; ? = inconclusive; / = not tested or not shown; [ ] = dose if it differs, or a comment. Rows were chosen to be rich in hits. Some 3.7% of all compounds tested hit in one or more screens of this group. Calls follow the shape of the dose curve; as a rule, active = well fitted curve in the direction sought with a large enough effect; inconclusive = small, poorly fitted or top-dose-only effect, or another doubt; inactive = no such curve, though single readings can be large; an effect the other way counts as inactive or inconclusive. Potency is read from the fitted curve at half-maximal effect.

SMILES	TGFb SMAD3 inh	HepG2 tox-1	ATXN viability	GLP1R ag	GLP1R inv ag	ATXN2 expr inh	TGFb CAGA inh	HepG2 tox-2	CCL64 TGFb inh	COP TGFb inh
COc1ccccc1OCCNC(=O)c1cc(C2CC2)nc2c1cnn2C(C)C	5%	-17%	?	-2%	2%	-4%	/	/	/	/
COc1ccccc1NS(=O)(=O)c1ccc(-c2cnc(C3CC3)o2)cc1	11µM*	-24%	i	7%	?	/	?	?	?	4%
COc1cc(=O)n2c(c1C(=O)NC(C)c1ccco1)CCN(C(=O)c1cc(C)cc(C)c1)CC2 (stereo not drawn)	/	/	i	/	/	/	/	/	/	/
O=C(NCc1ccccc1Cl)c1ccccc1NC(=O)c1nsc2ccccc12	-10%	-8%	/	/	2%	/	/	/	/	/
C1=C(CCNc2ncnc3c2[nH]c2ccccc23)CCCC1	3.5µM*	-88%	14µM*	-7%	4.5µM*	?	?	21µM*	6.5µM*	25%
O=C(NC(c1ccc(-c2ccccc2)cc1)c1cnccn1)C1CCN(Cc2cccc(C(F)(F)F)c2)CC1 (stereo not drawn)	?	-101%	?	-2%	?	?	/	/	/	/
O=C(O)[C@H](CC(=O)N1C[C@H]2CCCC[C@H]2C1)Cc1ccccc1	/	/	/	-2%	/	/	/	/	/	/
O=C(CNC(=O)c1ccccc1Br)N/N=C/c1ccccc1O	?	-35%	/	1%	0%[7.66 µM]	?	/	/	/	/
CC(C)[C@H]1COCCS(=O)(=O)N1Cc1ccccc1-c1cccc2c1oc1ccccc12	?	-15%	i	4%	?	-11%	9.2µM*	-8%	-28%	-7%
CNc1c(Cl)cc(C=O)cc1Cl	9%	-2%	/	/	/	/	/	/	/	/
COC[C@@H](c1ccc(C(F)(F)F)cc1)N1CCN(C2(C)CCN(C(=O)c3c(C)ncnc3C)CC2)C[C@@H]1C	/	/	/	-4%	/	/	/	/	/	/
COc1cc(NC(=O)C2Cc3ccccc3CN2S(C)(=O)=O)cc(OC)c1 (stereo not drawn)	11µM*	25%	i	5%	-8%	-27%	-21%	-6%	-21%	8%
COc1ccc(CC(=O)NC2CC(=O)N(c3cccc(F)c3)C2)cc1 (stereo not drawn)	-12%	-15%	/	/	2%	/	/	/	/	/
O=C1OCCN1C(=O)[C@H]1[C@H](c2ccccc2)C(c2cccc(Cl)c2)=NN1c1ccc(Br)cc1	?	-15%	/	2%	15%	-1%	?	-17%	23%	3%
CC1=C(C(=O)N(C(C)C)C(C)C)CC(CC(=O)NC(c2ccccc2)c2ccccc2)C(=O)N1Cc1ccc(C(C)(C)C)cc1 (stereo not drawn)	18µM*	2%	i	-5%	?	?	9.2µM*	-27%	?	9%
OCC1OC(n2cnc3c(NCc4ccco4)ncnc32)C(O)C1O (stereo not drawn)	5µM*	-88%	?	13%	10%	?	5.8µM*	18µM*	12µM*	33%
Cc1ccc(CNC(=O)c2nn(-c3ccc(Cl)cc3)nc2CO)cc1	?	-25%	/	/	15%	/	/	/	/	/
CC1CCN(C(=O)c2[nH]cnc2C(=O)NCc2ccc(CNC(=O)OC(C)(C)C)cc2)CC1	?	-7%	i	-6%	14%	-4%	?	6%	0%	-6%
CC(C)(C)CC(C)(C)N=C1Nc2ccc([N+](=O)[O-])cc2N[C@]12C[C@H]1CCCC(=O)N3CC[C@@H](C2)[C@@H]13	?	-27%	/	/	/	/	/	/	/	/
COc1cc2oc(=O)cc(-c3ccc(-c4ccc(O)cc4)cc3)c2c(OC)c1OC	11µM*	-14%	?	-2%	-20%	?	18µM*	?	?	70%
Clc1ccc(CSc2nnc(-c3ccccn3)n2Cc2cccs2)cc1Cl	8.9µM*	-8%	?	-1%	?	?	15µM*	?	?	42%
COc1ccc(CNC(=O)c2cnn(-c3ncc4c(n3)-c3ccccc3CC4)c2C)cc1OC	/	/	i	/	/	/	/	/	/	/
COc1ccc(Cn2c(CCC(=O)NCc3ccc(Cl)cc3)nc3cccnc32)cc1	-27%	-23%	/	/	-8%	/	/	/	/	/
CCC(=O)NC(c1ccc(OC)cc1)c1cc(Cl)c2cccnc2c1O (stereo not drawn)	7.9µM*	-32%	i	2%	?	?	-24%	?	8.2µM*	21%
CC(C)CCCCCCCCCCCCC(=O)NCC(=O)NC1C(C)OC(Nc2ncnc3nc[nH]c23)C(O)C1O (stereo not drawn)	0.35µM*	-25%	?	-9%	-66%	?	1µM*	?	0.52µM*	-29%
CN(C)CC(C)(O)c1ccc2c(c1)CN(Cc1cnn(-c3ccccc3)c1)CCO2 (stereo not drawn)	/	/	i	/	/	/	/	/	/	/
Cc1cccc(NCc2ccc(O)c3ncccc23)c1C	11µM*	-12%	i	-1%	-29%	-27%	10µM*	-23%	?	14%
COc1ccc(OC)c(CN2CCCC(C(=O)c3ccccc3SC)C2)c1 (stereo not drawn)	?	-28%	?	21%	?	?	?	?	?	40%
CCOC(=O)c1ccc2c(c1)nc(C1CCN(S(=O)(=O)c3cccs3)CC1)n2CC	?	-17%	?	-1%	9%	?	?	?	-10%	25%
